The full list was thinned out, with hits kept by preference.
STK33 inh: STK33 kinase inhibitors, primary screen, biochemical, luminescence, ADP-Glo, MBP substrate; actives 0.44% (n = 27,000); AID 2322, 2010; inhibition, % at 12.5 µM; Serine/threonine-protein kinase 33 (Homo sapiens), Q9BYT3; in the data active = inhibition above about 20%; inconclusive = no clear call, values can overlap the other calls
Target sequence (Q9BYT3 whole entry, looked up): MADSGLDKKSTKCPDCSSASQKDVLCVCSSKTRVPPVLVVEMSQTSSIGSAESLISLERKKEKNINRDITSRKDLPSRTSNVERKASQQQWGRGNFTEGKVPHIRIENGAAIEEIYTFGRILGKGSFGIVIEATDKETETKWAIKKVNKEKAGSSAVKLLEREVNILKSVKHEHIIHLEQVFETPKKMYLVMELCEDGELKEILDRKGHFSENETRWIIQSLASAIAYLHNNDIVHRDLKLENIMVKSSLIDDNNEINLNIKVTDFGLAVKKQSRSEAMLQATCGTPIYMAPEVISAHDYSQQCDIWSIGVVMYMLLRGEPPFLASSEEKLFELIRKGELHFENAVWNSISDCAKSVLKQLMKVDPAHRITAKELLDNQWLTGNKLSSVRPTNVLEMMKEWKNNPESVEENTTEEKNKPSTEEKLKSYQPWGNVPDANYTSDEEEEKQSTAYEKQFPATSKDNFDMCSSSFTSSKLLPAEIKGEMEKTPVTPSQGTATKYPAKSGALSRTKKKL
PD-1 reversal: activators reversing PD-1 mediated T-cell inhibition, primary screen, luminescence, primary human CD4 T cells, PD-L1 beads | AID 2316, 2010 | 29,000 tested, under 10 active | CellTiter-Glo 96 h | activation, % (no concentration beside the values); call rule not given here
NOMO-1 viab: NOMO-1 AML cell viability reduction, primary screen, STK33 inhibitor project, CellTiter-Glo luminescence | NOMO-1 AML viability, 72 h | inhibition, % (no concentration beside the values) | actives 7.5% (n = 37,000) | AID 2330, 2010; in the data active = inhibition above about 80%; inconclusive = no clear call, values can overlap the other calls
Hits are given with their value.

`C[C@H]1CN([C@@H](C)CO)C(=O)Cc2cc(NC(=O)CCCCCC(=O)Nc3ccccc3N)ccc2O[C@@H]1CN(C)C(=O)Nc1ccccc1` gave PD-1 reversal inactive and NOMO-1 viab inactive.
For C[C@@H]1CN([C@@H](C)CO)C(=O)Cc2cc(NC(=O)C3CC3)ccc2O[C@@H]1CN(C)Cc1ccc(C(=O)Nc2ccccc2N)cc1 the results were PD-1 reversal inactive and NOMO-1 viab 82.0.
For COc1ccc(/C=C2\CC/C(=C\c3ccc(C)cc3)C2=O)cc1 the results were PD-1 reversal inactive and NOMO-1 viab inactive.
COc1ccccc1C(=O)Oc1c(CN2CCOCC2)cc(Cl)c2cccnc12 was read as STK33 inh inactive and NOMO-1 viab 109.
For O=C(CCS(=O)(=O)c1nc(-c2ccccc2)cc(C(F)(F)F)n1)Nc1ccc(Cl)cc1Cl the results were STK33 inh inactive, PD-1 reversal inactive and NOMO-1 viab 126.
Cn1c(SCC(=O)Nc2ccc(Cl)cc2)nc2sc3c(c2c1=O)CCCC3 was read as STK33 inh inactive, PD-1 reversal inactive and NOMO-1 viab inactive.
`Cc1ccc2cccc(OCc3nnc(SCC(N)=O)n3C)c2n1` gave STK33 inh inactive, PD-1 reversal inactive and NOMO-1 viab inactive.
For C[C@@H]1CN([C@H](C)CO)C(=O)Cc2cc(NS(=O)(=O)c3ccc(Cl)cc3)ccc2O[C@H]1CN(C)Cc1ccc(Cl)c(Cl)c1 the results were PD-1 reversal inactive and NOMO-1 viab 105.
For OC(COc1ccc(Cl)cc1)CSc1ccccn1 (centres undefined) the results were STK33 inh inactive.
C[C@H](CO)N1C[C@H](C)[C@@H](CN(C)Cc2ccc(Cl)c(Cl)c2)Oc2ccc(NC(=O)Nc3ccc(F)cc3)cc2C1=O was read as STK33 inh inactive, PD-1 reversal inactive and NOMO-1 viab inactive.
C[C@@H]1CN([C@@H](C)CO)C(=O)c2cccc(NC(=O)Nc3ccc(F)cc3)c2O[C@@H]1CN(C)S(=O)(=O)c1ccc(Cl)cc1 was read as PD-1 reversal inactive and NOMO-1 viab 82.
For O=C1/C(=C/c2ccccn2)CC/C1=C\c1ccccn1 the results were PD-1 reversal inactive and NOMO-1 viab 135.
For COc1c(O[C@@H]2O[C@H](CO)[C@@H](O)[C@H](O)[C@H]2O)cc2c(c1OC)-c1ccc(SC)c(=O)cc1C(NC(C)=O)CC2 (some centres undefined) the results were STK33 inh inactive, PD-1 reversal inactive and NOMO-1 viab inactive.
`C[C@@H]1CN([C@@H](C)CO)C(=O)Cc2cc(NS(=O)(=O)c3ccc(Cl)cc3)ccc2O[C@@H]1CN(C)Cc1ccc(-c2ccccc2)cc1` gave STK33 inh inactive, PD-1 reversal inactive and NOMO-1 viab inactive.
For C[C@@H]1C[C@H]2OC[C@@]3(C)CCC[C@](C)(C23)[C@@]1(O)CCc1ccoc1 (some centres undefined) the results were STK33 inh inactive.
For COc1ccc(NC(=O)Nc2ccc3c(c2)CC(=O)N([C@@H](C)CO)C[C@H](C)[C@H](CN(C)Cc2ccncc2)O3)cc1 the results were STK33 inh inactive, PD-1 reversal inactive and NOMO-1 viab inactive.
`CCc1cccc(C)c1NC(=O)CSc1nnc(-c2ccccc2)n1-c1ccccc1` gave STK33 inh inactive, PD-1 reversal inactive and NOMO-1 viab inactive.
CC(C)Cn1c(=S)[nH]c2ccccc2c1=O was read as PD-1 reversal inactive and NOMO-1 viab inactive.
Screening CCOC(NC(=O)Nc1ccc(Br)cc1)(C(F)(F)F)C(F)(F)F returned STK33 inh inactive, PD-1 reversal inactive and NOMO-1 viab 108.5.
C(=C\c1ccccc1)/CN1CCN(C(c2ccccc2)c2ccccc2)CC1 was read as STK33 inh inactive and NOMO-1 viab inactive.
Screening C[C@H](CO)N1C[C@H](C)[C@@H](CN(C)Cc2ccc3c(c2)OCO3)Oc2ccc(NC(=O)Nc3ccccc3)cc2C1=O returned PD-1 reversal inactive and NOMO-1 viab inactive.
N#C/C(=C\c1ccc(O)c(O)c1)C(=O)Nc1ccccc1 was read as STK33 inh inactive, PD-1 reversal inactive and NOMO-1 viab inconclusive.
For C=C(C)[C@@H]1CC[C@]2(C(=O)O)CC[C@]3(C)[C@H](CCC4[C@@]5(C)CCC(=O)C(C)(C)C5C(O)C[C@]43C)C12 (some centres undefined) the results were STK33 inh inactive, PD-1 reversal inactive and NOMO-1 viab 104.
Screening C[C@H]1CN([C@@H](C)CO)C(=O)Cc2cc(NC(=O)CCCCCC(=O)Nc3ccccc3N)ccc2O[C@@H]1CN(C)CC1CCCCC1 returned PD-1 reversal inactive and NOMO-1 viab 102.0.

Assay outcomes from PubChem BioAssay.
